In the library only some 11% were active in any assay of this set; here they are far more common.
JMJD2E inh: blocks human JMJD2E demethylase activity; B2RXH2; JMJD2E catalytic domain, FDH-coupled NADH fluorescence (FDH is formaldehyde dehydrogenase); Potency, µM (highest dose often 57.1 µM), for the others: top-dose activity change, negative = inhibition, hits mostly inhibitors; 230,000 tested, 1.6% active; AID 2147;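 also: potency is read from the fitted curve at half-maximal effect; 0% = wells with enzyme and -100% = buffer wells without enzyme; nearly all actives have a fitted effect of over 50% in size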
Target sequence (B2RXH2 1-337 limits assumed): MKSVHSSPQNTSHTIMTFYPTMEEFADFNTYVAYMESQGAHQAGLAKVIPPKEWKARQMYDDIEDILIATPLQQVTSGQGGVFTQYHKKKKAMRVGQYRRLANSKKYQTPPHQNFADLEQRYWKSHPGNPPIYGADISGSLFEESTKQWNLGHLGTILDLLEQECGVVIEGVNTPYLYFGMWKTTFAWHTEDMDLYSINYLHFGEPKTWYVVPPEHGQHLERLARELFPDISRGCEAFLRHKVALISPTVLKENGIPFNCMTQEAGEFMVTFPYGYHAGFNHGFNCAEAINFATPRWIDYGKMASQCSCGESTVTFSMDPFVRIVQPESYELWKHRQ
ALDH1A1 inh: inhibitors of human aldehyde dehydrogenase 1A1; Purified ALDH1A1, NADH fluorescence, propionaldehyde substrate; Potency, µM (titrated, usually from 75.3 µM), without a hit: at the top dose activity, negative = inhibition, actives largely listed as inhibitors; 220,000 tested, 7.3% active; AID 1030;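 also: potency is read from the fitted curve at half-maximal effect; plate controls were no enzyme wells and a reference inhibitor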
PNC inhibitor: perinucleolar compartment assembly inhibition | PC3M PTB-GFP, PNC prevalence imaging, 16 h; stronger effect = lower value | activity change (PNC), negative = inhibition, % at 10 µM | 140,000 tested, 3.1% active | AID 2417;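 active = readout at or below -70, meaning at least 70% loss of cells showing the perinucleolar compartment, a nuclear body marking cancer cells; inconclusive = readout between -30 and a set limit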;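 also: plate controls were DMSO wells for no effect and camptothecin positive control wells for full effect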
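PC3M cells stably expressing PTB-GFP, 750–1000 cells/well, treated 16 h at 37 °C with compound (23 nl of library stock), in duplicate. After paraformaldehyde fixation and Hoechst stain, imaged at 20x; PNC prevalence scored by image analysis.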
HPGD block: blocks human HPGD enzyme activity. P15428. purified HPGD, NADH fluorescence kinetic, PGE2 substrate. Potency, µM, without a hit: top-dose activity change, negative = inhibition, hits mostly inhibitors. 150,000 tested, 4.3% active. AID 894; also: potency is read from the fitted curve at half-maximal effect
Target sequence (P15428 whole entry, looked up): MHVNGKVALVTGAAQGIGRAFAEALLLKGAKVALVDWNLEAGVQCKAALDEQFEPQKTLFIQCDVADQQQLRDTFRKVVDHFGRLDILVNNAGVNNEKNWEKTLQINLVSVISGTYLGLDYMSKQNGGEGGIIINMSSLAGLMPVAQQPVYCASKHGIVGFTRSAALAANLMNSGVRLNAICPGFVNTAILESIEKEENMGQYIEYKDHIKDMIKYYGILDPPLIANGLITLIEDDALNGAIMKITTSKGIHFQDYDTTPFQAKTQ
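20 nM HPGD preincubated 15 min at room temperature with compound in 50 mM Tris-HCl pH 8, 0.01% Tween 20. Started with 1 mM NAD+ and 30 uM prostaglandin E2; NADH fluorescence (360/450 nm) read 5 times over 30-s intervals, last minus first.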
An asterisk follows results filed as active; ? = inconclusive; · = no result shown; ! = not active in a repeat; [ ] = another dose, or the depositor's remark. Unless noted, calls follow the shape of the dose curve; as a rule, active = well fitted inhibition curve with a large enough effect (not every such curve was filed as active); inconclusive = small, poorly fitted or top-dose-only effect, or another doubt; inactive = no such curve, though single readings can be large or run the other way. Unless noted, % is scaled to controls: 0 for no effect and ±100 for the full control effect.

SMILES	JMJD2E inh	ALDH1A1 inh	PNC inhibitor	HPGD block
COc1ccccc1CN1CCCC2(CCN(C(C)=O)CC2)C1	·	-13%	·	-2%
O=C(CN1CCOc2ccccc21)NCc1ccco1	1%	11µM*	-106*	-27%
O=C(Nc1nccs1)c1ccc(COc2ccc(Cl)cc2)o1	6%	-6%	-2	-29%
Cc1ccc(C(=O)NC2(O)C(=O)c3ccccc3C2=O)cc1C	14µM*	·	·	·
CCOc1ccc(OCCN2C(=O)NC3(CCCc4ccccc43)C2=O)cc1 (centres undefined)	2%	-11%	?	-16%
CC(=O)Nc1nc(NC(C)=O)c2[nH]c(CO)nc2n1	·	14%[13.5 µM]	·	0%
C=CC1=C2C=C(C3CC3)N(C3CCCC3)C=C2C(=O)C(C)(OC(=O)c2ccco2)C1=O (centres undefined)	-16%[11.4 µM]	8%[13.5 µM]	·	-1%
O=C(N/N=C/c1cccc([N+](=O)[O-])c1)c1cc2ccccc2o1	-1%	8%	39	-4%
CC1=C(C(=O)Nc2cccc(F)c2)C(c2ccsc2)C2=C(CC(C)(C)CC2=O)N1 (centres undefined)	?	?	-81*	?
Cc1cc(C=NCCCO)c(C)n1-c1cc(Cl)ccc1Cl	-2%	3.5µM*	·	·
CN(C)/N=N\c1nc[nH]c1C(N)=O	-3%[25.5 µM]	-6%[20.9 µM]	·	-9%
O=C(CNc1cccc([N+](=O)[O-])c1)N/N=C/c1ccc([N+](=O)[O-])o1	-23%	2µM*	·	·
CCCCNC(=O)C1CCN(S(=O)(=O)c2c(C)noc2/C=C\c2ccc(OC)cc2)CC1	-21%	7%	32	27%
CSc1sc(C(=O)N(C)C)c2c1S(=O)(=O)N(C)c1ccccc1-2	5%	·	·	·
CC(Sc1ccccn1)C(=O)Nc1ccc(S(N)(=O)=O)cc1 (centres undefined)	-5%	-1%	-108*	-20%
COc1ccc2c(c1)C(=O)[C@@H](OC(=O)NCCOc1ccccc1)[C@H](c1ccc(OC)c(Br)c1)O2	?	-7%	·	-11%
COC(=O)C1=CO[C@@H](C)[C@H]2CN3CCc4c([nH]c5ccccc45)[C@@H]3C[C@H]12	13µM*!	0%[20.9 µM]	·	-16%
C=CCN(CC=C)CCCOc1ccc(Br)cc1Cl	5%	1%	·	·
COCCNC(=O)C1CCN(S(=O)(=O)c2ccccc2)CC1	5%	0%	11	25µM*
COc1ccc(/C=C/C(=O)NCCc2ccc(S(N)(=O)=O)cc2)cc1	-2%	10µM*	?	-7%
O=C(O)c1ccc(NS(=O)(=O)Cc2ccccc2)cc1	·	-3%[13.5 µM]	·	-1%
O=C(CNc1ccc(Br)cc1)NNC1=NCCC1	1%	17%	-113*	-1%
Cc1ccc(NC(=O)COC(=O)/C=C/c2ccc(Br)o2)cc1S(=O)(=O)N(C)C	-8%	20µM*	·	·
O=C(c1ccco1)N(Cc1ccco1)c1ccc(O)cc1	9%	4%	-96*	-1%
Cc1cc(C)c(C#N)c(SCC2COc3ccccc3O2)n1 (centres undefined)	2%	?	-24	14µM*
SMILES	JMJD2E inh	ALDH1A1 inh	PNC inhibitor	HPGD block
COc1ccc(S(=O)(=O)NCCSCc2ccco2)cc1OC	8%	?	3	-11%
O=C(NNc1ccccc1)/C(=C\c1cccnc1)NC(=O)c1ccccc1	3%	·	·	·
CCCCCCCCCCCCC1CO1 (centres undefined)	·	22%	·	-2%
O=C(CC(=O)NC1CCCCC1)N/N=C/c1ccccc1F	1%	4%	·	·
C=CCNC(=S)NNC(=O)c1ccccc1	8%	-3%	?	2%
O=C1c2ccccc2-c2nc3ccccc3n21	-1%	·	·	·
Cc1ccc([N+](=O)[O-])cc1NCC(=O)NN	18%	-8%	·	·
Cc1occc1C(=O)NCc1ccccc1F	-5%	10µM*	51	?
O=C(CNC1CCCCCC1)Nc1ccc(N2CCCC2)cc1	-6%	7%	0	4%
Cc1ccc(C)c(-n2nnnc2Sc2nnnn2-c2ccccc2)c1	4%	22µM*	0	-7%
CCN(CC(=O)Nc1ccc(N2CCOCC2)cc1)CC(=O)NC(C)(C)C	-1%	2%	·	·
CCOC(=O)C(=O)C1=C(N2CCOCC2)/C(=C\c2ccc(F)cc2)CC1	-15%	13µM*	-4	-12%
COc1ccc(CNC(=O)c2csc(Cc3ccc(Cl)cc3)n2)cc1	5%	-6%	-106*	-12%
c1ccc(OCCSc2nnnn2-c2ccccc2)cc1	1%	22µM*	9	-17%
O=C(CN1CCC(n2nnc3cc(F)ccc32)CC1)NCc1ccco1	?	14µM*	-118*	-20%
CCOCc1nnc(NC(=O)CSCc2ccccc2)s1	0%	?	-18	-3%
CCN(CC)C(=O)c1cnn(-c2ccccc2)c1NC(=O)c1ccccc1F	5%	-1%	-28	0%
Cc1c(N=Cc2cccnc2)c(=O)n(-c2ccccc2)n1C	-28%	10%	3	-9%
Cc1cc(C=O)c(C)n1-c1cccc(C(=O)O)c1	5%	-3%	·	·
Cc1ccccc1C1NC(=S)NC2=C1C(=O)CCC2 (centres undefined)	-13%	22µM*	·	·
CCc1cccc(N(C(=O)c2csnn2)C(C(=O)NC(C)(C)C)c2ccncc2)c1 (centres undefined)	3%	2%	·	·
O=C(c1ncc[nH]1)c1cccs1	-10%	·	·	·
O=C(N=Nc1c(O)[nH]c2ccc([N+](=O)[O-])cc12)c1ccccc1[N+](=O)[O-]	-3%	·	·	·
Cc1cc(C2(c3cc(C)c(O)c(C(=O)O)c3)OS(=O)(=O)c3ccccc32)cc(C(=O)O)c1O	·	14%[13.5 µM]	·	-5%
CC(C)(CO)N=Cc1c(O)[nH]c2ccccc12	0%	6%	-1	-1%
COc1cccc(/C=N/Nc2nc3ccccc3[nH]2)c1O	4.5µM*	·	·	·
CCOC(=O)C1=C(N)OC(CCl)=C(C#N)C1c1ccsc1 (centres undefined)	-1%	7.9µM*	-12	-6%
COc1cc(/C=N/NC(=O)CCN2CCN(c3ccccc3)CC2)cc(OC)c1OC	?	-11%	-86*	-12%
